Laboratory results: PubChem BioAssay (NCATS)
Calls of active or inactive are those of the source. The rule behind the calls is not given here.

test system: HIV-1 nucleocapsid protein NCp7 (binding to TG oligonucleotide); experiment: HIV Nucleocapsid (AID 346); conditions: HIV-1 NC / fluorescein-TGTGTGTG probe, fluorescence polarization;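 note: potency is for inhibitors that block NC binding and lower polarization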
In short: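 Inhibition of nucleocapsid binding to single-stranded 5'-TGTGTGTG probe (10 nM) was measured by fluorescence polarization after 1 hr at room temperature with 100 nM protein under high-salt, zinc-containing, reducing conditions.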
Potency is the fitted concentration of half-maximal effect.

| Compound | Potency |
| --- | --- |
| CCNc1ncc2ncc(=O)n(CCc3ccccc3)c2n1 | > 20 µM (inactive) |
| O=C(c1cnccn1)N1CCC2(CCCN(C(c3ccccc3)c3ccccc3)C2)CC1 | > 20 µM (inactive) |
| COc1cccc(-c2ccc3ncnc(NC4CC4)c3c2)c1 | > 20 µM (inactive) |
| O=c1c(CCc2ccccc2)nc2cncnc2n1Cc1ccccc1Cl | > 20 µM (inactive) |
| N#CCCn1c(=O)c(CCc2ccccc2)nc2cnc(Oc3ccccc3)nc21 | > 20 µM (inactive) |
| COCCn1c(=O)c(-c2cccs2)nc2cnc(Oc3cccc(Cl)c3)nc21 | > 20 µM (inactive) |
| CNc1nc(-c2ccccc2OC)nc2ccccc12 | > 20 µM (inactive) |
| COc1ccc(Oc2ncc3nc(-c4cccs4)c(=O)n(CCC#N)c3n2)cc1 | > 20 µM (inactive) |
| CN(C)C(=O)c1ccc(-c2nccc(Nc3ccc(F)cc3)n2)cc1 | > 20 µM (inactive) |
| COc1ccc(-n2c(=O)c(-c3ccc(Cl)cc3)nc3cnc(N(C)C)nc32)cc1 | > 20 µM (inactive) |
| Cn1cccc1C(=O)N1CCC2(CCCN(Cc3ccc(C#N)cc3)C2)CC1 | > 20 µM (inactive) |
| Cc1cnc(CNc2ccnc(-c3ccccc3CN(C)C)n2)cn1 | > 20 µM (inactive) |
| CN1CCN(c2ncc3nc(CCc4ccccc4)c(=O)n(CCC#N)c3n2)CC1 | > 20 µM (inactive) |
| COc1ccc(NC(=O)N2CC3(CCNCC3)C2)cc1 | > 20 µM (inactive) |
| O=C(Nc1cccc(F)c1)N1CC[C@@]2(CCCN(S(=O)(=O)c3ccccc3)C2)C1 | > 20 µM (inactive) |
| COCCn1c(=O)c(-c2ccc(Cl)cc2)nc2cnc(OCc3ccccc3)nc21 | > 20 µM (inactive) |
| COCC(=O)N1CCC2(CCCN(Cc3cc(C(F)(F)F)cc(C(F)(F)F)c3)C2)CC1 | > 20 µM (inactive) |
| COC(=O)N1CCC2(CCN(Cc3ccccc3OC)CC2)CC1 | > 20 µM (inactive) |
| c1ccc2c(N3CCNCC3)nc(-c3ccc4c(c3)OCO4)nc2c1 | > 20 µM (inactive) |
| CN1CCN(c2ccnc(-c3cccc(NS(C)(=O)=O)c3)n2)CC1 | > 20 µM (inactive) |
| N#Cc1cccc(NC(=O)N2CC3(CCN(C(=O)c4cc(C(F)(F)F)cc(C(F)(F)F)c4)CC3)C2)c1 | > 20 µM (inactive) |
| Cn1cccc1C(=O)N1CCC2(CCCN(C(=O)Nc3cccc(F)c3)C2)CC1 | > 20 µM (inactive) |
| O=C(c1cc(C(F)(F)F)cc(C(F)(F)F)c1)N1CCC2(CC1)CN(c1ncccn1)C2 | > 20 µM (inactive) |
| CN(C)C(=O)c1ccc(-c2nc(NC3CCNCC3)c3ccccc3n2)cc1 | > 20 µM (inactive) |
| COc1cccc(Cn2c(=O)c(-c3cc(F)cc(F)c3)nc3cnc(OC)nc32)c1 | > 20 µM (inactive) |
